Among all 350,000 compounds or so, about 1,600 (0.46%) were called active.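 Rule for the calls: active = activation of at least 50%, plus an integration ratio under a set limit after plate pattern correction; inactive = the rest.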 What follows is part of a selection rich in actives, with near analogues and random picks from the rest.
What follows are compounds tested on CRF-binding protein / CRF receptor 2 complex (human) (assay: agonists of CRF-BP/CRF-R2 complex, primary screen, cell-based, HEK293, calcium dye fluorescence, uHTS (AID 588473;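 note: plate controls were neutral control wells without compound for no effect and CRF at EC100 for full effect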)). Conditions: calcium dye fluorescence (FLIPR), at 13.2 µM, hits give high values, percent of saturating CRF peptide response.
With `CC1(C)SC2c3ccccc3C(=O)N2[C@@H]1C(=O)NCc1ccco1` (stereo not given in full) the activation was -0.83% (inactive). `O=C(Nc1cc2c3c(c1)C1CCCC1CN3CC1CCCC21)c1ccc([N+](=O)[O-])cc1` (stereo not given) was tested, and the activation was -3.97% (inactive). With `O=C1NC[C@@H](c2ccccc2)OC(=O)[C@H](Cc2ccc(F)cc2)CC/C=C/C[C@H]1CC(=O)N(CCO)Cc1ccccc1` the activation was 54.7% (active). In the case of `O=C(/C=C(O)/C=C/c1ccc(O)cc1)/C=C/c1ccc(O)cc1`, the activation is reported as 123% (active). For `CCOc1ccc(NC(=O)c2ccc(CSc3nnnn3C)cc2)cc1`, the activation was 1.79% (inactive). For `O=C(OCCN=C1NS(=O)(=O)c2ccccc21)c1cccc([N+](=O)[O-])c1`, the activation was -1.89% (inactive). `Cc1cccc(NC(=O)CN2C(=O)CNC2=O)c1` was tested, and the activation was -0.73% (inactive). In the case of `COc1ccc(-c2nnc(NC(=O)CS(=O)(=O)c3ccc(Cl)cc3)o2)c(OC)c1`, the activation is reported as -1.55% (inactive). With `COc1cc(/C=C2\CCCc3c2nc2ccccc2c3C(=O)O)cc(Cl)c1O` the activation was 0.27% (inactive). `Cc1ccc(S(=O)(=O)N2CCCCC2)cc1NC(=O)c1cccnc1` was tested, and the activation was 6.52% (inactive). With `C=CCC1=C/C(=C\c2c(N)n3nc(CC(=O)N4CCOCC4)sc3nc2=O)C=C(OC)C1=O` the activation was 83.2% (active). With `CC(=O)Nc1ccccc1Sc1ccc2c3c(cccc13)C(=O)N(c1ccc(C)cc1)C2=O` the activation was 87.7% (active). In the case of `CC1CC1C(=O)OCC(=O)Nc1cccc(F)c1` (stereo not given), the activation is reported as 1.09% (inactive). In the case of `Cc1cccn2c(=O)c(/C=C3\SC(=S)N(CC(C)C)C3=O)c(NCCCOC(C)C)nc12`, the activation is reported as 83% (active). `CC(C)(C)C1CCc2c(sc3nc(SCC(N)=O)nc(N)c23)C1` (stereo not given) was tested, and the activation was 0.65% (inactive). With `CCOc1ccc(C(=O)NC2CCN(C(=O)Nc3ccccc3OC)CC2)cc1` the activation was 1.14% (inactive). With `COc1cc(C)c(C)cc1S(=O)(=O)N1CCCc2ccccc21` the activation was 53.4% (active). With `CC(=O)Nc1ccc(C(=O)NNC(=O)CCCCC(=O)NNC(=O)c2ccc(NC(C)=O)cc2)cc1` the activation was -1.83% (inactive). With `Cc1ccccc1NC(=S)NC(=O)Cc1ccc(Cl)cc1` the activation was 46% (inactive). In the case of `CCOC(=O)/C(C#N)=C/c1ccc(N2CCN(Cc3ccccc3)CC2)cc1`, the activation is reported as 100% (active). `COc1cccc2c1C(=O)c1c(O)c3c(c(O)c1C2=O)CC(O)(C(C)=NNC(=O)c1ccc(Cl)c(Cl)c1)CC3OC1CC(N)C(O)C(C)O1` (stereo not given) was tested, and the activation was 67.3% (active). In the case of `CCCN1C2CCCC1CC(NC(=O)NC13CC4CC(CC(C4)C1)C3)C2` (stereo not given), the activation is reported as 0.55% (inactive). `Cc1cc(NS(=O)(=O)c2ccc(NC(=O)C(C)Oc3cccc(C)c3C)cc2)nc(C)n1` (stereo not given) was tested, and the activation was -1.14% (inactive). `CCCCCCSc1ccc([C@@H]2[C@@H]3C(=O)N(CC)C(=O)[C@@H]3[C@]3(C(=O)OC)CCCCN23)cc1OC` was tested, and the activation was 5.06% (inactive). In the case of `Cc1ccc(C(=O)N/C(=C/c2ccco2)C(=O)NCCc2c[nH]c3ccccc23)cc1C`, the activation is reported as -0.5% (inactive). For `COc1ccc(/C=C2/SC(=O)N(CCCCCC(=O)Nc3ccccc3C(=O)O)C2=S)cc1`, the activation was -2.58% (inactive). With `O=S(=O)(N/N=C\c1cccn1-c1ccccc1)c1ccc2ccccc2c1` the activation was -1.5% (inactive). In the case of `COc1cc(C(=O)NNC(=O)CN2C(=O)NC3(CCCC3)C2=O)cc(OC)c1OC`, the activation is reported as 0.66% (inactive). For `CN(NS(=O)(=O)c1cccs1)c1ncc(C(F)(F)F)cc1Cl`, the activation was -0.09% (inactive). In the case of `CC1(C)N=C(c2ccccn2)C(C)(C)N1O`, the activation is reported as 2.11% (inactive). In the case of `O=C(NC(=S)NC1CCS(=O)(=O)C1)c1cccc([N+](=O)[O-])c1` (stereo not given), the activation is reported as 0.96% (inactive). In the case of `Cc1ccc(Nc2c(O)nc[nH]c2=O)cc1C`, the activation is reported as -0.7% (inactive). In the case of `Cc1ccc(C)c(NC(=O)COC(=O)Cn2c(C)csc2=O)c1`, the activation is reported as 1.31% (inactive). For `O=C(CCN1C(=O)c2ccccc2C1=O)Nc1cccc(F)c1`, the activation was -0.06% (inactive). In the case of `NC(=O)c1cc(-c2cccnc2)nc2ccc(Br)cc12`, the activation is reported as -0.32% (inactive). With `O=C(Nc1cccc(S(=O)(=O)NC2=NCCC2)c1)C1CCCCC1` the activation was 1.06% (inactive). `C=CCO/N=C/C1=C(O)C(C(=O)OC)C(C)(C)CC1=O` (stereo not given) was tested, and the activation was 3.2% (inactive). With `O=C(O)C1OC(C(=O)O)C2C1C(F)(F)C2(F)F` (stereo not given) the activation was 0.58% (inactive). With `COc1cc(OC)cc(C(=O)NCC(=O)OCC(=O)NC(C)CCc2ccccc2)c1` (stereo not given) the activation was -1.06% (inactive). In the case of `Cc1cccn2c(=O)c3cc(C#N)c(=O)n(CCCN4CCOCC4)c3nc12`, the activation is reported as 2.16% (inactive). `CN(Cc1ccccc1Cl)C(=O)C1CCC(=O)N(CCc2cccc(F)c2)C1` (stereo not given) was tested, and the activation was 0.61% (inactive). `COc1ccc(-c2ocnc2C(=O)Nc2ccc3c(c2)CCC3)cc1` was tested, and the activation was 1.68% (inactive). For `COCCCNCC(=O)Nc1sc(C)c(C)c1C(=O)OC`, the activation was -2.35% (inactive). For `O=C(COc1ccc(Cl)cc1)NC(=S)Nc1ccccc1N1CCOCC1`, the activation was 1.42% (inactive). For `COC(=O)C1(O)CC(C(C)C)=NN1C(=O)c1ccc(Cl)cc1` (stereo not given), the activation was 0.23% (inactive). With `Cc1ccc(NC(=O)C(C)c2cccc(C(=O)c3ccccc3)c2)cc1` (stereo not given) the activation was -1.3% (inactive). For `COc1ccccc1C(=O)Nc1ccccc1C(=O)Nc1ccccc1`, the activation was 0.57% (inactive). With `CCOC(=O)C1=C(N)N2C(=O)C(C)SC2=C(C(=O)OCC)C1c1cc(OC)c(OC)c(OC)c1` (stereo not given) the activation was -0.18% (inactive). For `Cc1cccn2c(=O)c3cc(C(=O)NCCN4CCOCC4)c(=N)n(Cc4cccnc4)c3nc12`, the activation was -0.12% (inactive). For `COc1ccc(-c2onc3ccc(C(C)=O)cc23)cc1`, the activation was 100% (active). `CCCn1nc(NC(=O)C(C)C)c2cc3cc(OC)ccc3nc21` was tested, and the activation was -3.44% (inactive). For `CC(C)c1ccc(NC(=O)Cn2ncc3ccccc32)cc1`, the activation was -4.37% (inactive). For `Cc1cc2nc3c(=O)n(Cc4ccccc4)c(=O)[nH]c3nc2cc1N`, the activation was 89.5% (active). `CCCCNC(=O)C(C)N(CCN(C)C)C(=O)CCCN1C(=O)NC(c2ccc(Cl)cc2)C(C(=O)OCc2ccccc2)=C1C` (stereo not given) was tested, and the activation was -0.71% (inactive). `COc1ccc([N+](=O)[O-])cc1NC(=O)CC1SC(=Nc2cccc(C)c2C)N(/N=C(\C)c2ccc(C)cc2)C1=O` (stereo not given) was tested, and the activation was -0.05% (inactive). In the case of `CSc1cccc(NC(=O)CN2C(=O)COc3ccc(S(=O)(=O)N4CCOCC4)cc32)c1`, the activation is reported as -1.06% (inactive). For `O=C(Cc1ccc(Cl)cc1)NC(=S)Nc1ccccc1O`, the activation was 128% (active). `CC(Oc1ccc2ccccc2c1)C(=O)NNC(=S)NC(=O)c1ccco1` (stereo not given) was tested, and the activation was 58.2% (active). `COc1ccc(CCNC(=O)CN(c2ccccc2)S(=O)(=O)c2ccccc2)cc1` was tested, and the activation was -0.58% (inactive). With `COC1=C/C(=C/c2c(N)n3nc(CC(=O)N4CCOCC4)sc3nc2=O)C=CC1=O` the activation was 9.37% (inactive). For `Cc1onc(-c2ccccc2)c1C(=O)N=C(N)c1ccc(Cl)cc1`, the activation was 2.16% (inactive). `CC1CC(NC(=O)/C(C#N)=C/c2ccc[nH]2)CC(C)(C)C1` (stereo not given) was tested, and the activation was 2.1% (inactive). For `CCN(CC)S(=O)(=O)c1ccc(OC)c(NC(=O)CCc2c(C)noc2C)c1`, the activation was -0.44% (inactive). With `CC1(C)C2CCC13CS(=O)(=O)NC3C2` (stereo not given) the activation was -2.27% (inactive). In the case of `O=C(CSc1nnc(-c2ccc([N+](=O)[O-])cc2)o1)Nc1ccccn1`, the activation is reported as -0.44% (inactive). With `COc1cc(OC)c(-n2cc(-c3ccc(Cl)cc3)[nH]c2=O)cc1Cl` the activation was 180% (active). With `COc1ccc(-c2c(-c3cc(OC)cc(OC)c3)n(C)c3ccc(-c4ccn[nH]4)cc23)cc1` the activation was 2.7% (inactive). With `NS(=O)(=O)c1ccc(NC(=O)COC(=O)c2c3c(nc4ccccc24)/C(=C\c2ccc4c(c2)OCO4)CCC3)cc1` the activation was 0.53% (inactive). `CCCS(=O)(=O)N1CCC(C(=O)NCCc2ccc(OC)c(OC)c2)CC1` was tested, and the activation was -0.54% (inactive). `CC1CN(Cc2ccccc2)C(=S)NC1=O` (stereo not given) was tested, and the activation was -2.85% (inactive).

From PubChem BioAssay AID588473 (Sanford-Burnham Center for Chemical Genomics, 2011)
